Results on eight compounds are retold here after PubChem BioAssay (NCI).

About 83,000 compounds went through this panel and 20% of them were active in at least one assay; those are over-represented in the sample as a whole.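 Cells were grown in 96-well plates and exposed to the test compound at a single concentration for 48 hours; results are reported as percent growth, with values below 10 considered active.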 Unmarked numbers belong to inactive results. The source made the active and inactive calls.

Holding throughout (assay): NCI-60 one-dose screen, 48 h (100 = growth as untreated, 0 = no growth, -100 = all killed)
What all share (conditions): 10 µM unless noted

In assay [1] the test system is SK-MEL-2 melanoma.
In assay [2] the test system is EKVX NSCLC.
The test system of assay [3] is SN12C renal.
Assay [4] has as its system UO-31 renal.
In assay [5] the test system is TK-10 renal.
In assay [6] the test system is ACHN renal.
Assay [7] deals with CAKI-1 renal.
Assay [8] has as its system A498 renal.
Assay [9] relates to CCRF-CEM leukemia.
Assay [10] has as its system MOLT-4 leukemia.
Assay [11] deals with SR leukemia.
For assay [12], the system named is OVCAR-8 ovarian.
Assay [13] concerns OVCAR-5 ovarian.
The subject of assay [14] is OVCAR-4 ovarian.
The subject of assay [15] is SK-OV-3 ovarian.
The test system of assay [16] is IGROV1 ovarian.
Assay [17] deals with OVCAR-3 ovarian.
The test system of assay [18] is HS 578T breast.
Assay [19] relates to NCI/ADR-RES ovarian.
In assay [20] the test system is RPMI-8226 leukemia.

As to `O=C1NC(Cc2c[nH]c3ccccc23)C(=O)N1Cc1ccc(Cl)cc1` (stereo not given), the growth in assay [1] is 66.3%; in assay [2] it was 103%; in assay [3], 99.7%; in assay [4] it was 76%; in assay [5], 135%; in assay [6], 95%. In addition, the growth in assay [7] is 86.9%; in [8] it was 78.9%; in assay [9], 70.1%; in [10], 85.4%; in assay [11] it was 90.1%; in [12] it was 97.9%. Further, the growth in assay [13] is 108%; in assay [14], 96.9%; in assay [15], 101%; in assay [16], 85.2%; in assay [17], 106%; in assay [18] it was 108%. For the same compound, the growth in assay [19] was 106%.

`O=[N+]([O-])c1ccc(S(=O)(=O)N2CCN(c3ccnc4cc(Cl)ccc34)CC2)c([N+](=O)[O-])c1`: the growth in assay [1] is 101%; in assay [2], 87.9%; in assay [3], 88.2%; in assay [4], 55.4%; in assay [5], 95.4%; in assay [6], 84.3%. Moreover, the growth is 81.1% in [7]; 90% in [8]; 14.8% in assay [9]; 44.5% in [10]; 3.12% (active) in assay [11]; 25.7% in assay [20]. For the same compound, the growth in [13] is 106%; in assay [14] it was 95.3%; in [15], 105%; in assay [16], 99.5%; in [17] it was 93%; in assay [18], 89.1%. The growth in [19] was 95.5%.

As for `COc1cc(Br)c(OC)cc1Br`, the growth was 101% in [1]; 76% in assay [2]; 110% in assay [3]; 60.4% in [4]; 140% in assay [5]; 92.4% in assay [6]. Also, the growth in assay [7] is 85.2%; in assay [8], 88.7%; in [9] it was 116%; in assay [10], 98.3%; in assay [11] it was 111%; in assay [20], 96.2%. Also, the growth is 105% in [12]; 93% in [13]; 102% in assay [14]; 79.5% in assay [16]; 96.8% in assay [17]; 94.1% in assay [18]. Also, in assay [19], the growth was 95.3%.

For the compound `O=C(Cc1c(F)cccc1Cl)Nc1ccc(S(=O)(=O)Nc2ncccn2)cc1`, the growth was 73.1% in [1]; 100% in assay [2]; 96% in assay [3]; 42.7% in assay [4]; 112% in assay [5]; 100% in [6]. For the same compound, the growth in assay [7] is 91%; in assay [8], 98.4%; in [9], 61.6%; in [10], 103%; in assay [11] it was 52%; in assay [12], 113%. Moreover, the growth in [13] is 103%; in assay [14], 101%; in assay [15], 102%; in [16], -23.2% (active); in [17] it was 109%; in assay [18], 111%. In addition, the growth in [19] was 108%.

Take `CC(C)(C)c1cc(-c2nc3ccc(N4CCN(CCO)CC4)cc3[nH]2)cc(C(C)(C)C)c1O`: the growth in assay [1] is 81.8%; in [2], 92.9%; in [3], 85.8%; in assay [4], 72.4%; in [5], 87.6%; in assay [6] it was 89.2%. In addition, the growth in [7] is 63.2%; in assay [8] it was 86.1%; in [9], 29.5%; in assay [10], 32.9%; in assay [11] it was -16% (active); in [12], 83.8%. Besides, the growth in assay [13] is 90.6%; in [14], 76.7%; in assay [15] it was 84%; in assay [16], 82.7%; in assay [17], 72.7%; in assay [18] it was 67%. The growth in assay [19] is 93.2%.

Consider `O=c1[nH]c(CN2CCN(c3ccccc3F)CC2)nc2sc3c(c12)CCC3`, for which the growth in assay [1] is 87.6%; in assay [2], 100%; in assay [3], 99.7%; in [4], 95.2%; in assay [5], -3.37% (active); in assay [6] it was 113%. The growth in [7] was 122%; in assay [8], 93%; in [9], 100%; in [10], 99.8%; in [11], 94.8%; in [20], 107%. Moreover, the growth in assay [12] was 101%; in [13], 96.8%; in assay [15] it was 96.5%; in [16] it was 84.7%; in assay [17], 118%; in [18], 121%. Also, in assay [19], the growth is 111%.

As to `C=C1C(=O)O[C@H]2[C@H]1CC/C(COC(=O)NCCc1cccc(OC)c1)=C\CC[C@@]1(C)O[C@@H]21`, the growth in assay [1] was 68.5%; in assay [2] it was 68.3%; in assay [3], 42.6%; in assay [4] it was 32%; in assay [5], 24.9%; in assay [6], -9.71% (active). Also, the growth in assay [7] is 8.84% (active); in assay [8], 82.4%; in assay [9], 4.38% (active); in assay [10], 11.5%; in assay [11] it was 0.839% (active); in [20], 25.1%. The growth in [12] was 17.4%; in assay [13], 75.1%; in assay [15], 90.3%; in assay [17] it was -20% (active); in assay [18], 57.9%; in assay [19], 80%.

As for `CC(=O)/C=C/c1cc2cc(Cl)ccc2[nH]c1=O`, the growth in [1] was 87.9%; in [2], 89.3%; in [3], 77%; in assay [4], 77.5%; in [5], 95.5%; in assay [6], 92%. Moreover, the growth is 87% in assay [7]; 90.2% in assay [8]; 69% in [9]; 87.1% in [10]; 5.65% (active) in assay [11]; 54.5% in assay [20]. For the same compound, the growth in assay [12] was 92.2%; in [13], 95.3%; in assay [15], 88.7%; in assay [17] it was 84.7%; in assay [18], 89.7%; in assay [19] it was 100%.
